Records with an inconclusive call do not appear. The source made the active and inactive calls. Unless noted, the call rests on the fitted dose curve; in most records, active means well fitted curve in the direction sought with a large enough effect; inconclusive means small, poorly fitted or top-dose-only effect, or another doubt; inactive means no such curve, though single readings can be large; an effect the other way counts as inactive or inconclusive.
What was measured:
[1] = target: Cytochrome P450 1A2 (Homo sapiens) (UniProt P05177); assay: p450-cyp1a2 (AID 410; calls by dose curve;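 further: -100% = full effect of reference inhibitor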)
Outline: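 O-Demethylation of luciferin 6' methyl ether by human CYP1A2 is monitored as luciferase luminescence. Substrate sits at Km (100uM); enzyme is 20nM. Values are scaled to 57 uM furafylline as maximal inhibition.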

[2] = NFAT Signaling Pathway (AID 444; active means well fitted curve in either direction with a large enough effect, not every such curve was filed as active;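 further: carbachol stimulus at about its EC50 of 1 µM final; on the % scale 0 is the no-effect control and ±100 the full control effect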); settings: Jurkat NFAT-bla M1, carbachol, beta-lactamase ratio, 5 h; at 17.2 µM (top of the series) unless noted
Outline: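 Read-out: CCF4 FRET ratio (460 nm/530 nm) after 1 h RT dye loading, used for %activity and AC50 from titration series. Cells: Jurkat NFAT-β-lactamase/M1 line, treated with compound plus 1 uM carbachol for 5 h, 37 °C.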

[3] = Stat Signaling Pathway (AID 446; active means well fitted curve in either direction with a large enough effect, not every such curve was filed as active;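 further: ME-180 cervical cancer cells given 40 pM IL-6 alongside compound; SIE-controlled beta-lactamase reporter measured as 460/530 nm FRET emission ratio; on the % scale 0 is the no-effect control and ±100 the full control effect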); settings: ME-180 (cervical carcinoma) SIE beta-lactamase reporter, IL-6 stimulated, 5 h; at 17.2 µM (top of the series) unless noted
Outline: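 FRET read-out (405 nm excitation, 460/530 nm emission) of a beta-lactamase reporter under a STAT-inducible element in ME-180 cervical carcinoma cells. Cells with compound receive 40 pM IL-6 for 5 h. Values are normalised to AC90 stimulation and AC90 JAK-inhibitor controls.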

[4] = target: Glucocorticoid receptor (Homo sapiens) (UniProt P04150); assay: GR-GFP Redistribution (AID 450;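 active means compounds whose dose series gives a full or clear partial fitted curve of increased nuclear translocation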; further: potency means the concentration at half of the fitted maximal effect)
[5] = target: Glucocorticoid receptor (Homo sapiens) (UniProt P04150); assay: GR-EFC Redistribution (AID 451; calls by dose curve; further: potency means the concentration at half of the fitted maximal effect); settings: CHO-K1 GR-EFC translocation, beta-gal luminescence, 2 h
Outline: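 Translocation of GR-ED fusion to nuclear EA restores b-gal, read by luminescence after 1 h room-temperature detection. Engineered CHO-K1 biosensor cells, 1,000/well, exposed 2 h at 37 C to titrations up to 46 uM final.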

[6] = target: Mitogen-activated protein kinase 10 (Mus musculus) (UniProt Q61831); assay: JNK3 AlphaScreen Assay (AID 530; active means well fitted curve in either direction with a large enough effect, not every such curve was filed as active;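 further: kinase came from lysate of stimulated human HepG2 cells; signal reports phosphorylation of biotinylated GST-cJun 1-79 at Ser73 with 10 µM ATP; on the % scale 0 is the no-effect control and ±100 the full control effect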)
Outline: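 qHTS titrations with 15 min compound pre-incubation before adding ATP (10 uM final). Read-out: AlphaScreen of Ser73-phosphorylated biotin-GST-cJun using HepG2 lysate JNK3 activated by IL-1β and TNFα.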

[7] = target: 3',5'-cyclic-AMP phosphodiesterase 4B (Homo sapiens) (UniProt Q07343); assay: qHTS Assay for Inhibitors of PDE-IV (AID 607; active means well fitted activation curve with a large enough effect in the main read-out, with a control signal flat, not every such curve was filed as active; further: % of control where 0% means no effect)
Outline: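 Cell-based read-out of cAMP via a modified cyclic nucleotide-gated channel and membrane potential dye (535/590 nm) in HEK293 cells expressing PDE4 endogenously. Compounds tested up to 22.9 uM final; 100 uM RO 20-1724 reference.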

[8] = target: ATP-dependent 6-phosphofructokinase (Trypanosoma brucei brucei) (UniProt O15648); assay: qHTS Assay to Find Inhibitors of T. brucei phosphofructokinase: hit validation (AID 492961);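 further: luminescence reports ADP formed as PFK phosphorylates fructose-6-phosphate with ATP; on the % scale 0 is the no-effect control and ±100 the full control effect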
Outline: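 In this biochemical qHTS validation, titrated compounds were tested against 1.25 nM PFK with 0.1 mM ATP and 0.5 mM F6P. Percent activity came from controls lacking or containing enzyme.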

[9] = S16 Schwann cell PMP22 intronic element firefly luciferase assay (AID 624032); further: potency means the concentration at half of the fitted maximal effect; nearly all actives have a fitted effect of over 30% in size
Outline: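 Luciferase reporter of PMP22 intronic-element expression in stably transfected S16 rat Schwann cells, read by ONE-Glo luminescence after 24 h compound exposure at 37 C. Activity scaled between DMSO (0%) and positive-control PTC124; concentration-effect curves quality-classified.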

[10] = qHTS profiling for inhibitors of Plasmodium falciparum proliferation (AID 504749); further: potency means the concentration at half of the fitted maximal effect; nearly all actives have a fitted effect of over 60% in size; settings: P. falciparum in erythrocytes, SYBR Green DNA, 72 h
Outline: (§1)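 SYBR Green fluorescence of parasite DNA, read after lysis and overnight dark incubation, measured growth over 72 h in erythrocyte culture at 0.3% parasitemia and 2.5% hematocrit. Data normalised to DMSO and 0.29 uM artemisinin, with plate-drift correction.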

3D7 = assay: as above; settings: P. falciparum in erythrocytes, SYBR Green DNA, 72 h; series mostly up to 28.7 µM
Outline: as §1

7G8 = assay: as above; settings: P. falciparum in erythrocytes, SYBR Green DNA, 72 h; series mostly up to 28.7 µM
Outline: as §1

AA1029 = assay: as above; settings: P. falciparum in erythrocytes, SYBR Green DNA, 72 h; series mostly up to 28.7 µM
Outline: as §1

AS120 = assay: as above; settings: P. falciparum in erythrocytes, SYBR Green DNA, 72 h; series mostly up to 28.7 µM
Outline: as §1

ATS189 = assay: as above; settings: P. falciparum in erythrocytes, SYBR Green DNA, 72 h; series mostly up to 28.7 µM
Outline: as §1

ATS95 = assay: as above; settings: P. falciparum in erythrocytes, SYBR Green DNA, 72 h; series mostly up to 28.7 µM
Outline: as §1

C2A = assay: as above; settings: P. falciparum in erythrocytes, SYBR Green DNA, 72 h; series mostly up to 28.7 µM
Outline: as §1

CP185 = assay: as above; settings: P. falciparum in erythrocytes, SYBR Green DNA, 72 h; series mostly up to 28.7 µM
Outline: as §1

CP191 = assay: as above; settings: P. falciparum in erythrocytes, SYBR Green DNA, 72 h; series mostly up to 28.7 µM
Outline: as §1

CP192 = assay: as above; settings: P. falciparum in erythrocytes, SYBR Green DNA, 72 h; series mostly up to 28.7 µM
Outline: as §1

CP194 = assay: as above; settings: P. falciparum in erythrocytes, SYBR Green DNA, 72 h; series mostly up to 28.7 µM
Outline: as §1

CP201 = assay: as above; settings: P. falciparum in erythrocytes, SYBR Green DNA, 72 h; series mostly up to 28.7 µM
Outline: as §1

CP203 = assay: as above; settings: P. falciparum in erythrocytes, SYBR Green DNA, 72 h; series mostly up to 28.7 µM
Outline: as §1

CP211 = assay: as above; settings: P. falciparum in erythrocytes, SYBR Green DNA, 72 h; series mostly up to 28.7 µM
Outline: as §1

CP215 = assay: as above; settings: P. falciparum in erythrocytes, SYBR Green DNA, 72 h; series mostly up to 28.7 µM
Outline: as §1

CP217 = assay: as above; settings: P. falciparum in erythrocytes, SYBR Green DNA, 72 h; series mostly up to 28.7 µM
Outline: as §1

CP237 = assay: as above; settings: P. falciparum in erythrocytes, SYBR Green DNA, 72 h; series mostly up to 28.7 µM
Outline: as §1

CP238 = assay: as above; settings: P. falciparum in erythrocytes, SYBR Green DNA, 72 h; series mostly up to 28.7 µM
Outline: as §1

CP247 = assay: as above; settings: P. falciparum in erythrocytes, SYBR Green DNA, 72 h; series mostly up to 28.7 µM
Outline: as §1

CP250 = assay: as above; settings: P. falciparum in erythrocytes, SYBR Green DNA, 72 h; series mostly up to 28.7 µM
Outline: as §1

CP252 = assay: as above; settings: P. falciparum in erythrocytes, SYBR Green DNA, 72 h; series mostly up to 28.7 µM
Outline: as §1

CP256 = assay: as above; settings: P. falciparum in erythrocytes, SYBR Green DNA, 72 h; series mostly up to 28.7 µM
Outline: as §1

CP260 = assay: as above; settings: P. falciparum in erythrocytes, SYBR Green DNA, 72 h; series mostly up to 28.7 µM
Outline: as §1

Sequence of Glucocorticoid receptor (Homo sapiens) (P04150 whole entry, looked up, the tested form may be a part): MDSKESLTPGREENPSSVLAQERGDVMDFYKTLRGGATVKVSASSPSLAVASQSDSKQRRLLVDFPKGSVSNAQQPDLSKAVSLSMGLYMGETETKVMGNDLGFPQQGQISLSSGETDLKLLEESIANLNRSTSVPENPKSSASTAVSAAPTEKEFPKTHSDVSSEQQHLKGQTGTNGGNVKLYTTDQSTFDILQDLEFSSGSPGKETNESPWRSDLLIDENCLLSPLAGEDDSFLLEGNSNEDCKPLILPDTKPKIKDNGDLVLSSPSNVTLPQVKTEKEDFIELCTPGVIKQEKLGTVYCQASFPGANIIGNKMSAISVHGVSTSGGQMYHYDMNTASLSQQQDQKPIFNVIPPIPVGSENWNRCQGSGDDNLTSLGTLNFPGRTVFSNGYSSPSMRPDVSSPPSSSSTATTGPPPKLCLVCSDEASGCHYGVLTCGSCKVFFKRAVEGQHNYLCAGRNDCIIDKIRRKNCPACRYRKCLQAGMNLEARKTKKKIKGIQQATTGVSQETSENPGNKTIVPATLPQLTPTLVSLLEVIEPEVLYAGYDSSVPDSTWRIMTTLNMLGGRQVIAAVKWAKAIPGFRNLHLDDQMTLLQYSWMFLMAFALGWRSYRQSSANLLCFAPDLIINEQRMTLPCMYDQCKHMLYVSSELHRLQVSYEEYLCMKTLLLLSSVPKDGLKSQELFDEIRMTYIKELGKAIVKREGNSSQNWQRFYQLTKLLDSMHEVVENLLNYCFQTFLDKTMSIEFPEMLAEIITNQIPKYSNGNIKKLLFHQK
Sequence of Cytochrome P450 1A2 (Homo sapiens) (P05177 whole entry, looked up): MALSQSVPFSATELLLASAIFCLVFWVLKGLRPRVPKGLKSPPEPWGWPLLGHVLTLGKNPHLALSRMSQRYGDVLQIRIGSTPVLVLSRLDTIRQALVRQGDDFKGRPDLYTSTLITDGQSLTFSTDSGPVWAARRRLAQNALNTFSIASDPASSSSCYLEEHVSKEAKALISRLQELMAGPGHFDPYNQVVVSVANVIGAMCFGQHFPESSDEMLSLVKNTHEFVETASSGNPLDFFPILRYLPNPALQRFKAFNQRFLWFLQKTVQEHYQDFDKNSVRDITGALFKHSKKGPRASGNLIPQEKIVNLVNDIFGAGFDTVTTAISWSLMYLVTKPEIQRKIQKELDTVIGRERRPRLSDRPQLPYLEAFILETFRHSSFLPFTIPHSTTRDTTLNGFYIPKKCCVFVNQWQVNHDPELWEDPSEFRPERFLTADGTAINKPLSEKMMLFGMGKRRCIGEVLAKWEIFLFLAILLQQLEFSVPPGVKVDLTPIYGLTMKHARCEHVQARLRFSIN
Sequence of 3',5'-cyclic-AMP phosphodiesterase 4B (Homo sapiens) (Q07343 whole entry, looked up): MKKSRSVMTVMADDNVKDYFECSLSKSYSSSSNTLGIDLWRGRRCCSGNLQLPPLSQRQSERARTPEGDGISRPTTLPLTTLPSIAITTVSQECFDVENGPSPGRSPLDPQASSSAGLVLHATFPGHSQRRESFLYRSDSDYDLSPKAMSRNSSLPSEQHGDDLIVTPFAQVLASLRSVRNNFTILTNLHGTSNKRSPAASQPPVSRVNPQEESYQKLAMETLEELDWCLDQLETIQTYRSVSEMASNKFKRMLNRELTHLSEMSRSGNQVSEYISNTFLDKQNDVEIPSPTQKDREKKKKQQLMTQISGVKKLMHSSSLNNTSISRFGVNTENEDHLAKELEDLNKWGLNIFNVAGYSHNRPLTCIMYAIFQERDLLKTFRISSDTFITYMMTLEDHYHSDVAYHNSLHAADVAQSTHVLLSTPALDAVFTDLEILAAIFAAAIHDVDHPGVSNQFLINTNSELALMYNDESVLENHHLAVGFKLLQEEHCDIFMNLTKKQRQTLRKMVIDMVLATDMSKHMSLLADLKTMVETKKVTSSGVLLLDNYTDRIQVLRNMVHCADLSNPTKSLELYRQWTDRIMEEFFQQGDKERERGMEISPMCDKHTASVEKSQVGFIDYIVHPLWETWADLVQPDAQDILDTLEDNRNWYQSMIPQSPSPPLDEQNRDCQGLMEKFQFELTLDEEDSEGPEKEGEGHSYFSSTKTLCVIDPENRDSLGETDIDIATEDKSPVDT
Sequence of ATP-dependent 6-phosphofructokinase (Trypanosoma brucei brucei) (O15648 whole entry, looked up): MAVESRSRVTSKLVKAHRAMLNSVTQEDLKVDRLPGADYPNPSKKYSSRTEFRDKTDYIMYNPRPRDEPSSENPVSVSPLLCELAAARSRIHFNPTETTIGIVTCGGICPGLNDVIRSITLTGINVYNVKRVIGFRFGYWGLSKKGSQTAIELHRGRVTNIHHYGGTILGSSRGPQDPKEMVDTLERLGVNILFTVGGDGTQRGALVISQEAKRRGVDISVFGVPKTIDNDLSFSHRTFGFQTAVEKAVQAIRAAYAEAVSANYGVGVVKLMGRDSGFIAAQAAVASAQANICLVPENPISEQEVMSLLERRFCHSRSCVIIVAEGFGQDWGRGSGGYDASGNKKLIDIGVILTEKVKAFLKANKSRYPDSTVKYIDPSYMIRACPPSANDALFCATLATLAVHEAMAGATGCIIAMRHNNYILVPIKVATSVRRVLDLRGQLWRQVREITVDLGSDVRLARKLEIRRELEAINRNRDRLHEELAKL

CC[C@]1([C@H]2O[C@@H]([C@@H]3O[C@](O)(CO)[C@@H](C)C[C@H]3C)C[C@H]2C)CC[C@@H]([C@]2(C)CC[C@@]3(C[C@@H](O)[C@@H](C)[C@@H]([C@H](C)[C@H](OC)[C@H](C)C(=O)O)O3)O2)O1
inactive: Potency [1] | activity change, negative = inhibition [2] 20.4% | activity, negative = inhibition [3] -3.04% | Potency [4] > 20.6 µM | Potency [5] > 20.6 µM | Potency [6] | Potency [7] | Potency [8]
active: Potency [9] 510 nM | Potency ([10]; parasite line A) 25.1 nM | Potency ([10]; parasite line B) 25.1 nM | Potency (3D7) 25.1 nM | Potency (7G8) 15.8 nM | Potency (AA1029) 39.8 nM | Potency (AS120) 22.4 nM | Potency (ATS189) 50.1 nM | Potency (ATS95) 50.1 nM | Potency (C2A) 28.2 nM | Potency (CP185) 50.1 nM | Potency (CP191) 31.6 nM | Potency (CP192) 33.8 nM | Potency (CP194) 33.8 nM | Potency (CP201) 42.6 nM | Potency (CP203) 23.9 nM | Potency (CP211) 33.8 nM | Potency (CP215) 33.8 nM | Potency (CP217) 39.8 nM | Potency (CP237) 17.8 nM | Potency (CP238) 35.5 nM | Potency (CP247) 31.6 nM | Potency (CP250) 39.8 nM | Potency (CP252) 35.5 nM | Potency (CP256) 50.1 nM | Potency (CP260) 20 nM
